# Test results from PubChem BioAssay.
# Activity calls are given as the source filed them. Unless noted, no rule for the calls is given here.
# Assays:
# [1] = tested on: Wnt5a (protein binding on small-molecule microarray); assay: small molecules binding Wnt5a protein – biophysical, small-molecule microarray, 635/667 nm fluorescence, primary screen (AID 1142); details: 635 nm fluorescence, higher = more signal;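 also: fluorescence read at 667 nm with signal to noise per printed feature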
# [2] = ATP-based viability of Huh7 replicon cells – cell-based, CellTiter-Glo luminescence, basal, 48 h, cytotoxicity control for HCV replication inhibitor project, primary screen (AID 1143); details: higher = more signal, called active from +8 up or from −8 down;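 also: Huh7 hepatoma cells carrying a hepatitis C replication reporter with no stimulus; test concentration not given here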
# [3] = Pseudomonas biofilm growth suppression – PAO1 strain, BacTiter-Glo luminescence, LB-PBS, primary screen (AID 1144); details: P. aeruginosa PAO1 biofilm, 12 h, higher = more signal
# [4] = basal CRE-LacZ reporter activity in PC12 – cell-based, unstimulated, primary screen (AID 1145); details: no forskolin, luminescence, 4.5 h, higher = more signal, called active from +8 up or from −8 down
# [5] = forskolin-driven CRE-LacZ activity in PC12 – cell-based, CRE-LacZ reporter, forskolin-stimulated, primary screen (AID 1146); details: luminescence, 4.5 h, higher = more signal, called active from +8 up or from −8 down;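 also: PC12 cells with 6xCRE LacZ reporter stimulated by forskolin 10 µM; beta-galactosidase reporter signal reflecting CREB driven transcription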
# [6] = target: Streptavidin (Streptomyces avidinii) (UniProt P22629); assay: compounds binding control protein streptavidin – biophysical, small-molecule microarray, 635/667 nm fluorescence, artefact control for SMM compound annotation, primary screen (AID 1147); details: higher = more signal;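 also: signal reflects streptavidin binding to arrayed compounds as a control protein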
# Chain of Streptavidin (Streptomyces avidinii) (P22629 whole entry, looked up): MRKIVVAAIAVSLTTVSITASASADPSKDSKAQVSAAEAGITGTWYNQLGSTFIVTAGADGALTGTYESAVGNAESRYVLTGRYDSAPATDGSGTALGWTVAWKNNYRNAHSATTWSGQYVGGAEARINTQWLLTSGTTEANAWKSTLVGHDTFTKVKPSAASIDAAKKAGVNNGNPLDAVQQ
# [7] = probe aInhba binding on compound microarray – biochemical, small-molecule microarray, 635/667 nm fluorescence, primary screen (AID 1148); details: higher = more signal;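 also: score merges 667nm spot fluorescence with signal-to-noise for antibody binding to printed compounds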
# [8] = target: Torsin-1A (Homo sapiens) (UniProt O14656); assay: TOR1A wild-type binding on microarray – cell lysate, small-molecule microarray, lysate, 635/667 nm, primary screen (AID 1149); details: COS7 hTOR1A-WT lysate, 635 nm fluorescence, higher = more signal
# Chain of Torsin-1A (Homo sapiens) (O14656 whole entry, looked up): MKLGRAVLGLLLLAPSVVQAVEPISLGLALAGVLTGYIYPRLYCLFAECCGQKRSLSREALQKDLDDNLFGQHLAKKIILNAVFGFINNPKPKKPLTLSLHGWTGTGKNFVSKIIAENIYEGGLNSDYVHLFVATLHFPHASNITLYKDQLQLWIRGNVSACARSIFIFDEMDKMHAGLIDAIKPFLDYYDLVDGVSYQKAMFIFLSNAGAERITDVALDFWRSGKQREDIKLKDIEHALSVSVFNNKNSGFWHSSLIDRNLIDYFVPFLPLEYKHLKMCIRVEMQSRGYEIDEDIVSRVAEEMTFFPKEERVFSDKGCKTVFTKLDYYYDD
# [9] = target: Torsin-1A (Homo sapiens) (UniProt O14656); assay: torsin A mutant lysate binding on microarrays – cell lysate, small-molecule microarray, COS7 lysate, 635/667 nm fluorescence, primary screen (AID 1150); details: COS7 hTOR1A mutant lysate, 635 nm fluorescence, higher = more signal;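 also: score pools 667 nm emission and signal to noise measuring lysate protein binding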
# [10] = tested on: Sonic hedgehog protein (Shh); assay: Sonic hedgehog microarray binding compounds – biochemical, small-molecule microarray, 635/667 nm fluorescence, primary screen (AID 1151); details: 635 nm fluorescence, higher = more signal;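 also: Shh protein binding to compounds spotted on small-molecule microarray slides; score combines spot fluorescence intensity with signal-to-noise across triplicate slides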
Compound,composite z-score [1],z-score [2],z-score [3],z-score [4],z-score [5],composite z-score [6],composite z-score [7],composite z-score [8],composite z-score [9],composite z-score [10]
CCOC(=O)[C@H](CC(C)C)NC(=O)CCC1CC(OC(=O)NCc2ccc3c(c2)OCO3)CC2(CCCC(COC(=O)NCCc3ccccc3OC)O2)O1 (stereo not given in full),0.08,-0.556 (inactive),0.162 (inactive),-0.0755 (inactive),0.101 (inactive),0.512,-0.128,-0.0035,0.582,1.19
COC(=O)[C@H](C)NC(=O)CC=C[C@@H](C)[C@@H]1C=C[C@H](O)[C@@H](CO)O1,0.355,0.301 (inactive),1 (inactive),-0.434 (inactive),0.222 (inactive),0.116,-0.0918,0.945,0.394,1.39
COc1ccc(OC[C@H]2CN3[C@@H](CC[C@@H](C)[C@@H]3c3ccc(Br)cc3)C(=O)O2)cc1,-0.144,-0.202 (inactive),-0.225 (inactive),2.62 (inactive),-0.165 (inactive),0.169,-0.2,0.357,0.28,0.583
COc1ccc2c(c1)O[C@@H](c1cccc(C(F)(F)F)c1)[C@H](O)C2=O,0.104,-2.98 (inactive),-0.837 (inactive),2.27 (inactive),-0.892 (inactive),0.562,-0.0645,-0.0248,0.215,0.37
CC(=O)OC[C@H]1O[C@H](CCON=C(C)C)C=C[C@@H]1OC(C)=O,0.0141,0.702 (inactive),0.249 (inactive),-0.715 (inactive),0.383 (inactive),0.17,-0.038,-0.0297,-0.115,0.427
CCN1C(=O)[C@H]2[C@@H]3C(=CC[C@H]2C1=O)C(=O)[C@H]1O[C@H]1[C@H]3O,0.116,-5.2 (inactive),1.41 (inactive),2.79 (inactive),21.9 (active),0.49,-0.183,0.734,0.348,1.64
CC(C)(C)N1C(=O)[C@H]2[C@H]3[C@H](O)[C@H](O)CC(=NOC[C@@H](O)COCc4ccco4)[C@@H]3CC[C@H]2C1=O,0.0983,0.257 (inactive),-0.579 (inactive),1.06 (inactive),0.279 (inactive),-0.276,-0.101,0.334,0.275,-0.633
C=CC[C@@H]1C=C[C@H](ON=C(C)CCN2CCCCc3nc(C)c(C)cc32)[C@@H](CO)O1,0.291,-1.25 (inactive),0.701 (inactive),1.72 (inactive),0.578 (inactive),-0.208,-0.179,2.03,1.52,2.05
CON=C(C)CCN1CCCc2nc(C)c(C)cc21,0.377,0.258 (inactive),0.128 (inactive),0.345 (inactive),-0.0543 (inactive),0.286,-0.0645,-0.209,0.23,1.07
CC(CCN1CCc2nc(-c3ccccc3)c(-c3ccccc3)cc2C1)=NO[C@@H](C)c1cc(-c2c(C)cc(C)cc2C)no1,-0.405,-2.58 (inactive),-0.832 (inactive),2.71 (inactive),-0.426 (inactive),2.15,-0.159,0.199,0.153,-0.387
C#CCCCON=C1C[C@@H](O)[C@@H](O)[C@@H]2[C@@H]3C(=O)N(C4CCCCC4)C(=O)[C@@H]3CC[C@@H]12,-0.0633,0.0192 (inactive),-0.356 (inactive),1.78 (inactive),-0.0263 (inactive),-0.383,-0.286,-0.0195,-0.336,0.353
COC(=O)CC=C[C@@H](C)[C@@H](C=NOC(C)CN1CCCc2nc(C)c(C)cc21)NS(=O)(=O)c1ccc(C)cc1 (stereo not given in full),0.448,-0.214 (inactive),1.42 (inactive),0.0013 (inactive),0.541 (inactive),-0.176,0.0982,0.308,0.309,0.791
C[C@@H]1CC[C@H]2C(=O)OC(CN3C(=O)c4ccccc4C3=O)CN2[C@H]1c1ccc(Br)cc1 (stereo not given in full),-0.0102,0.135 (inactive),0.447 (inactive),1.19 (inactive),-0.841 (inactive),0.942,-0.045,-0.0288,0.396,-0.365
COc1ccc(COC(=O)NN=C2C[C@@H](O)[C@@H](O)[C@@H]3[C@@H]4C(=O)N([C@@H](C)c5ccccc5)C(=O)[C@@H]4CC[C@H]23)cc1,0.366,-1.71 (inactive),-0.183 (inactive),1.79 (inactive),-0.183 (inactive),1.02,0.0667,-0.982,0.106,-0.983
CC(CCN1CCCCc2nc(C)c(C)cc21)=NOC[C@@H](O)[C@H]1O[C@@H]2OC(C)(C)O[C@@H]2[C@H]1O,0.228,1.06 (inactive),-0.0386 (inactive),-0.0824 (inactive),1.41 (inactive),-0.0979,-0.248,0.477,0.296,1.62
CCOC(=O)CCN1C(=O)[C@H]2[C@H]3[C@H](O)[C@H](O)CC(=NNC(=O)OCC)[C@H]3CC[C@H]2C1=O,-0.034,-1.63 (inactive),1.25 (inactive),-0.202 (inactive),0.531 (inactive),-0.58,-0.24,0.0668,0.204,1.1
CC(C)[C@@H](OCc1ccccc1)[C@H](C)C=NO[C@@H](C)c1cn([C@H](CO)Cc2ccccc2)nn1,-0.0307,-0.927 (inactive),0.496 (inactive),0.843 (inactive),-0.0785 (inactive),-0.0202,-0.107,0.752,0.441,0.26
COC(=O)[C@H](C)NC(=O)CCC1CC(OC(=O)NCCc2ccc(F)cc2)CC2(CCCC(COC(=O)NCc3ccccc3)O2)O1 (stereo not given in full),0.101,-0.455 (inactive),-0.035 (inactive),0.199 (inactive),0.833 (inactive),0.848,-0.0209,0.257,0.477,1.25
CCc1cc2c(nc1CC)CCN(CCC(C)=NOCC[C@@H]1C=C[C@H](OC(C)=O)[C@@H](COC(C)=O)O1)C2,0.257,0.0095 (inactive),-0.0152 (inactive),3.88 (inactive),0.329 (inactive),1.78,0.127,2.66,1.66,1.32
COC(=O)CC=C1c2ccccc2[C@H](OC)[C@H]1C,0.0034,0.553 (inactive),0.624 (inactive),0.478 (inactive),0.345 (inactive),-0.0324,0.0275,0.399,-0.127,0.103
C#CCCCON=C1C[C@@H](O)[C@@H](O)[C@@H]2[C@@H]3C(=O)N([C@@H](C)c4ccccc4)C(=O)[C@@H]3CC[C@@H]12,0.025,0.341 (inactive),-0.0365 (inactive),0.0676 (inactive),0.227 (inactive),0.214,-0.239,-0.281,-0.434,0.0938
COc1ccc(COC(=O)NN=C2C[C@@H](O)[C@@H](O)[C@@H]3[C@@H]4C(=O)N(C(C)(C)C)C(=O)[C@@H]4CC[C@@H]23)cc1,0.211,0.22 (inactive),0.224 (inactive),0.973 (inactive),0.384 (inactive),0.244,0.0086,0.385,1.47,0.612
CCOC(=O)[C@H](CC(C)C)NC(=O)CCC1CC(OC(=O)NCCc2ccc(F)cc2)CC2(CCCC(COC(=O)NCCCN3CCCC3=O)O2)O1 (stereo not given in full),0.189,0.378 (inactive),-0.31 (inactive),0.109 (inactive),0.319 (inactive),0.484,-0.0195,1.66,0.1,0.894
COc1ccc(OC[C@@H](CO)OC)cc1,0.131,0.314 (inactive),0.86 (inactive),0.562 (inactive),0.17 (inactive),0.495,-0.0962,0.373,0.304,0.577
CCN1C(C)=C(C(=O)OC)[C@@H](c2ccccc2)N2C(=O)[C@](O)(C(=O)OC)CC(C(C)=O)=C12,0.24,0.0021 (inactive),-0.63 (inactive),-0.324 (inactive),-0.482 (inactive),-0.466,-0.0986,0.837,0.153,0.742
O=C1[C@H]2[C@H]3[C@H](O)[C@H](O)CC(=NO[C@@H]4O[C@H](CO)[C@@H](O)[C@H](O)[C@H]4O)[C@H]3CC[C@H]2C(=O)N1C[C@@H]1CCCO1,0.16,0.297 (inactive),0.261 (inactive),-0.477 (inactive),-0.105 (inactive),0.253,-0.159,0.288,0.952,-0.167
CC(C)=NOC[C@@H](O)[C@H]1O[C@@H]2OC(C)(C)O[C@@H]2[C@H]1O,-0.297,0.605 (inactive),0.503 (inactive),-0.473 (inactive),-0.476 (inactive),1.23,0.333,1.34,0.0837,0.785
O=C1C2=CC[C@H]3C(=O)N(C[C@@H]4CCCO4)C(=O)[C@H]3[C@H]2[C@H](O)[C@@H]2O[C@H]12,0.487,-4.97 (inactive),0.846 (inactive),0.0664 (inactive),21.2 (active),0.19,-0.12,0.863,0.511,-0.331
C=CC[C@@H]1C=C[C@H](Oc2ccc(C)cc2)[C@@H](COC(=O)NCc2cccc3ccccc23)O1,0.243,-2.06 (inactive),-0.607 (inactive),-0.527 (inactive),-0.868 (inactive),-0.142,-0.156,-0.0815,-0.0604,0.701
COC(=O)CC=C[C@@H](C)[C@@H](C=NOC[C@@H](C)[C@H](OCc1ccccc1)C(C)C)OC,0.0814,-0.112 (inactive),-0.0142 (inactive),0.848 (inactive),0.0112 (inactive),-0.437,-0.161,0.155,-0.0103,0.359
